Experimental data as given in PubChem BioAssay AID1159580 (chemical genetic matrix, 2015).
About 2,000 (36%) of roughly 5,500 compounds were called active. Inconclusive results (about 18%) are left out. The list shows a part of the results. Unmarked numbers belong to inactive results. Rule as the data show it: active = normalized growth mostly below about 0.91 (no sharp cut-off); inconclusive = no clear call, values can overlap the other calls; inactive = mostly above about 0.92.

Assay: chemical genetic growth profiling, strain panel (AID 1159580);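 also: tested at 20 µM; growth read once vehicle control cultures reached saturation at 30 °C; 1 = growth at the plate median or of vehicle wells; lower values mean less growth of the strain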
Conditions: S. cerevisiae deletion strains, growth OD
[1] = locus YAL013W, strain DEP1, hits give low values
[2] = locus YBR229C, strain ROT2, hits give low values
[3] = locus YDL101C, strain DUN1, hits give low values
[4] = locus YDR150W, strain NUM1, hits give low values
[5] = locus YEL061C, strain CIN8, hits give low values
[6] = locus YGR078C, strain PAC10, hits give low values
[7] = locus YHR030C, strain SLT2, hits give low values
[8] = locus YHR087W, strain rtc3, hits give low values
[9] = locus YJR043C, strain POL32, hits give low values
[10] = locus YJR075W, strain HOC1, hits give low values
[11] = locus YLR039C, strain RIC1, hits give low values
[12] = locus YLR058C, strain SHM2 (second series), hits give low values
[13] = locus YLR085C, strain ARP6, hits give low values
[14] = locus YLR262C, strain YPT6, hits give low values
[15] = locus YML094W, strain GIM5, hits give low values
[16] = locus YMR219W, strain ESC1, hits give low values
[17] = locus YMR263W, strain SAP30, hits give low values
[18] = locus YNL153C, strain GIM3, hits give low values
[19] = locus YNL298W, strain CLA4 (second series), hits give low values
[20] = locus YNL322C, strain KRE1, hits give low values
[21] = locus YNR030W, strain Alg12, hits give low values
[22] = locus YPL055C, strain LGE1, hits give low values
[23] = locus YPL241C, strain CIN2, hits give low values
[24] = locus YPR135W, strain CTF4, hits give low values

O=C(O)CSCC(=O)NC1CCN(Cc2ccccc2)CC1
normalized growth [1]: 1.01
normalized growth [2]: 1.01
normalized growth [3]: 0.997
normalized growth [4]: 1.01
normalized growth [5]: 1.02
normalized growth [6]: 1
normalized growth [7]: 1.08
normalized growth [8]: 0.994
normalized growth [9]: 1
normalized growth [10]: 1.01
normalized growth [11]: 1.02
normalized growth [12]: 0.998
normalized growth [13]: 0.993
normalized growth [14]: 1.05
normalized growth [15]: 1.02
normalized growth [16]: 1.01
normalized growth [17]: 0.998
normalized growth [18]: 1.01
normalized growth [19]: 1.03
normalized growth [20]: 1.02
normalized growth [21]: 1.02
normalized growth [22]: 1.02
normalized growth [23]: 1.04
normalized growth [24]: 1

O=C(NC1CCN(Cc2ccc(Cl)c(Cl)c2)CC1)c1ccccc1
normalized growth [1]: 1.01
normalized growth [2]: 1
normalized growth [3]: 0.996
normalized growth [4]: 0.977
normalized growth [5]: 0.946
normalized growth [6]: 1.01
normalized growth (locus YGR229C, strain SMI1, hits give low values): 1
normalized growth [7]: 0.641 (active)
normalized growth [8]: 0.987
normalized growth [9]: 1.01
normalized growth [10]: 1.02
normalized growth (locus YKL190W, strain CNB1, hits give low values): 1
normalized growth [11]: 0.94
normalized growth [12]: 1.01
normalized growth [13]: 0.86
normalized growth [14]: 0.825
normalized growth [15]: 0.889
normalized growth [16]: 0.992
normalized growth [17]: 0.998
normalized growth [18]: 0.988
normalized growth [19]: 0.986
normalized growth [20]: 1
normalized growth [21]: 0.96
normalized growth (locus YOL006C, strain TOP1, hits give low values): 0.683 (active)
normalized growth [22]: 0.995
normalized growth [23]: 0.93
normalized growth [24]: 0.783
